Several values for one entry are separate records, joined by “and”; a condition that tells them apart may be missing. Equal entries are not always repeated. Activity calls are given as the source filed them.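 How the source made its calls, unless noted: active means compounds whose cell count with miR-34 switched on is under 0.7 times the count with it off; inactive means the rest.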

The nature of assay [1]: sensitizers of A549 cells to miR-34 induction, primary screen, imaging, A549 dox-inducible miR-34, nuclei and caspase counts (AID 1347080). Particulars: A549 miR-34 inducible, Hoechst nuclei count, 48 h.
A short description of assay [2]: survival rescue of mitochondrial mutant cells in low glucose, primary screen, MELAS cybrids, Rieske KO mouse fibroblasts, CellTiter-Glo (AID 1508586;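 active means mean z-score across replicates of 1.96 or higher in either the MELAS or the Rieske mutant cell line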;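 further: z relative to plate mean and SD of compound and empty wells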). Background: In ATP-based viability assays light output follows the ATP content of the culture.
The target in assay [3] is Mitogen-activated protein kinase 7 (Homo sapiens) (UniProt Q13164). Put plainly: ERK5 transactivation activators in reporter cells, primary screen, cell-based, HTS (AID 1508626;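 active means luciferase signal above three times the same-plate solvent-only control wells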;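 further: luciferase driven by Gal4-ERK5 fusion binding five Gal4 sites before minimal TATA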). Particulars: HeLa Gal4-ERK5 transactivation, 18 h, at 5 µM, stronger effect = higher value.
Assay [4] addresses NAD(+) hydrolase SARM1 (Homo sapiens) (UniProt Q6SZW1). Put plainly: SARM1 TIR NADase inhibitors, cell lysate, NAD-Glo luminescence (AID 1508614;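 active means compound whose remaining NAD level is above about 45 nM, limit read from the data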). Particulars: SAM-TIR HEK293T lysate NADase, at 1 µM, stronger effect = higher value.
Assay [5] is described as follows: viability rescue of complex I mutant cybrids, primary screen, cell-based, galactose medium, ATP luminescence (AID 1645843;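 active means z-score of at least 1.8 in each of two replicates, scored against plate mean and spread of sample wells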;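 further: positive z means more ATP and so rescue of galactose-driven cybrid death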). Particulars: complex I mutant cybrid cells, 72 h, stronger effect = higher value.
Assay [6] can be described thus: LFS_MB_P medulloblastoma growth inhibition, cell-based, chromothripsis tumors, cisplatin or BGB combos (AID 1671449; in the data active means inhibition above about 80%;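 further: cells exposed for 96 hours; 0% = vehicle DMSO and 100% = killing by high DMSO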). Particulars: LFS_MB_P medulloblastoma cells.
Assay [7] can be described thus: HDN33 neuroblastoma growth inhibition, cell-based, chromothripsis tumors, cisplatin or BGB combos (AID 1671450; in the data active means inhibition above about 80%;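 further: cells exposed to compound for four days; 0% = vehicle DMSO and 100% = cell killing by high DMSO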). Particulars: HDN33 neuroblastoma cells, stronger effect = higher value.
Assay [8] in a line: ICB984 medulloblastoma cell growth inhibition, synergistic combos for chromothripsis tumors, cisplatin or BGB combos (AID 1671451; call rule not given here;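 further: cells exposed for 96 hours before readout; 0% = vehicle DMSO and 100% = killing by high DMSO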). Particulars: ICB984 medulloblastoma cells, drug combinations, stronger effect = higher value.
The nature of assay [9]: LFS_MB_1R medulloblastoma cell growth inhibition, synergistic combos for chromothripsis tumors, cisplatin or BGB combos (AID 1671452; in the data active means inhibition above about 80%;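 further: cells exposed for 96 hours before readout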). Particulars: LFS_MB_1R medulloblastoma cells, stronger effect = higher value.
Assay [10] in a line: HTB85 osteosarcoma cell growth inhibition, synergistic combos for chromothripsis tumors, BGB or cisplatin IC20 combos (AID 1671453; in the data active means inhibition above about 80%;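 further: cells exposed for 96 hours before readout; 0% = vehicle DMSO and 100% = high DMSO killing control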). Particulars: HTB85 osteosarcoma cells, drug combinations, stronger effect = higher value.
Assay [11] can be described thus: CRL2098 osteosarcoma cell growth inhibition, synergistic combos for chromothripsis tumors, BGB or cisplatin IC20 combos (AID 1671454; in the data active means inhibition above about 80%;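 further: cells exposed for 96 h before readout; 0% = vehicle DMSO and 100% = killing by high DMSO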). Particulars: CRL2098 osteosarcoma cells, drug combinations, stronger effect = higher value.
The nature of assay [12]: HD-MB03 medulloblastoma cell growth inhibition, synergistic combos for chromothripsis tumors, BGB or cisplatin IC20 combos (AID 1671455; in the data active means inhibition above about 83%;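 further: 0% = vehicle DMSO and 100% = high DMSO as cytotoxic control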). Particulars: HD-MB03 medulloblastoma cells, stronger effect = higher value.
Where [13] appears, read: stronger effect = lower value, cell number ratio, induced over uninduced.
[14] abbreviates: measured here: relative caspase fold change +Dox/-Dox.
The mark [15] stands for this setting: measured here: total cells with miR-34 induction, stronger effect = lower value.
The mark [16] stands for this setting: measured here: total cells without miR-34 induction.
Setting [17] is: MELAS cybrid survival, CellTiter-Glo 48 h, stronger effect = higher value.
[18] abbreviates: Rieske KO mouse fibroblast survival, CellTiter-Glo 72 h.
Setting [19] is: measured here: combination with BGB IC40, at 0.05 µM.

Sequence of Mitogen-activated protein kinase 7 (Homo sapiens) (Q13164 whole entry, looked up, the tested form may be a part): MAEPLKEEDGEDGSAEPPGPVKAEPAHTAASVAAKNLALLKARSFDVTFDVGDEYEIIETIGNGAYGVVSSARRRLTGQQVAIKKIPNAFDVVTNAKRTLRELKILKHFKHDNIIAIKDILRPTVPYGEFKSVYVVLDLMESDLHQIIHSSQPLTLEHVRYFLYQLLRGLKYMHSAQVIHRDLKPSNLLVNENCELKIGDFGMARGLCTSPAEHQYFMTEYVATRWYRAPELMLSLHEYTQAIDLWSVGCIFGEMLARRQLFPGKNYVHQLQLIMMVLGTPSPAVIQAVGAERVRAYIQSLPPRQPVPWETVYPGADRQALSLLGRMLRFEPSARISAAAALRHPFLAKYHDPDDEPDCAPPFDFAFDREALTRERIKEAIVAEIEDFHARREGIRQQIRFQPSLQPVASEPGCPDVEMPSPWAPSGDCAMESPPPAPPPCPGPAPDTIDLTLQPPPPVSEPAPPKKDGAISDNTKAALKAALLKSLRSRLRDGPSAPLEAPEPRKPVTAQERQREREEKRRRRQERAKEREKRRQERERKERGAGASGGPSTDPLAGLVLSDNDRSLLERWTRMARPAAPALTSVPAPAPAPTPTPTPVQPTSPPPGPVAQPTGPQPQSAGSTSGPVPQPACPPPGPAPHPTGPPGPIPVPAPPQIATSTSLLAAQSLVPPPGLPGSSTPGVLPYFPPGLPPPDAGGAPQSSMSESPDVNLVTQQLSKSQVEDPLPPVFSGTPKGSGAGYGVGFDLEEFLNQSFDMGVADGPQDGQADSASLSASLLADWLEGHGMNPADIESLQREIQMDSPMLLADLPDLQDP
Sequence of NAD(+) hydrolase SARM1 (Homo sapiens) (Q6SZW1 whole entry, looked up): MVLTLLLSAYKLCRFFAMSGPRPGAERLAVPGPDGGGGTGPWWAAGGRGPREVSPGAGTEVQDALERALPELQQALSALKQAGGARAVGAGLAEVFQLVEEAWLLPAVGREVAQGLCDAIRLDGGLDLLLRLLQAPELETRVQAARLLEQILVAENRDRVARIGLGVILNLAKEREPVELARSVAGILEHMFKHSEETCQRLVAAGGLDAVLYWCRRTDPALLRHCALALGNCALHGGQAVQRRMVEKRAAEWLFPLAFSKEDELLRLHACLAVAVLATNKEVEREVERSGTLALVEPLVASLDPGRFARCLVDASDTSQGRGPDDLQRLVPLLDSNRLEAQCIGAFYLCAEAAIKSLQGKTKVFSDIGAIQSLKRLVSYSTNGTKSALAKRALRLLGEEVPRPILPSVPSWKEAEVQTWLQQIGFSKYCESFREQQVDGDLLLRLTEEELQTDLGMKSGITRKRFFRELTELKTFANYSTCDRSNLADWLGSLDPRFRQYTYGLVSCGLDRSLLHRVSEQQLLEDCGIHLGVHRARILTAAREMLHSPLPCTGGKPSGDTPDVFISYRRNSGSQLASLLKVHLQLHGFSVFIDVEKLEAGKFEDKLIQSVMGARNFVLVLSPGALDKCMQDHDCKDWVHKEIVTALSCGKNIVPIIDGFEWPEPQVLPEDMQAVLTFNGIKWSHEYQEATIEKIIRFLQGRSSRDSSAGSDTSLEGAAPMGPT

With `CC1(C)O[C@@H]2C[C@H]3[C@@H]4CCC5=CC(=O)CC[C@]5(C)[C@@]4(F)[C@@H](O)C[C@]3(C)[C@]2(C(=O)CCl)O1`, the figures for the fold change in [1] (setting [13]) and in assay [1] (setting [14]) were 0.774 (inactive) and 1.34, respectively. Further, the cell count in assay [1] (setting [15]) amounted to 5550; in assay [1] (setting [16]), 7170. In addition, the z-score is 0.0233 (inactive) in [2] (setting [17]) and 1.13 in [2] (setting [18]). The luciferase signal in assay [3] was 112 AU (inactive).

Regarding `NC(=NCCCCCCN=C(N)/N=C(\N)Nc1ccc(Cl)cc1)/N=C(\N)Nc1ccc(Cl)cc1`, the fold change in assay [1] (setting [13]) is 0.918 (inactive) and 0.785 (inactive); in assay [1] (setting [14]), 1.13 and 3.13. Further, the cell count in assay [1] (setting [15]) is 1670 and 3350; in assay [1] (setting [16]), 1820 and 4270. The z-score in [2] (setting [17]) was -4.55 (inactive); in [2] (setting [18]) it was -0.0121. Moreover, the luciferase signal in [3] is 32 AU (inactive).

Turning to `O=C(Cn1ccnc1[N+](=O)[O-])NCCO`, the fold change in assay [1] (setting [13]) is 0.871 (inactive) and 0.832 (inactive); in [1] (setting [14]) it was 1.39 and 4.67. In addition, the cell count in [1] (setting [15]) is 8390 and 10900; in [1] (setting [16]), 9630 and 13100. Further, the z-score in assay [2] (setting [17]) is -0.801 (inactive); in [2] (setting [18]), -0.143. For the same molecule, the luciferase signal in assay [3] was 76 AU (inactive).

For `CC(=O)OC/C=C(C)/C=C/C=C(C)/C=C/C1=C(C)CCCC1(C)C`, the fold change in assay [1] (setting [13]) was 0.9 (inactive); in [1] (setting [14]) it was 1.05. Further, the cell count in assay [1] (setting [15]) was found to be 10300; in [1] (setting [16]), 11500. The z-score in assay [2] (setting [17]) was -0.677 (inactive); in [2] (setting [18]) it was -0.15; in [5], -0.205 (inactive). Besides, the remaining NAD in assay [4] is 10 nM (inactive). Also, the luciferase signal in assay [3] is 96 AU (inactive).

As usually defined, the inhibition is the change of the read-out against control, counted positive when it falls. For the molecule `CCN1CCN(c2cc3c(cc2F)c(=O)c(C(=O)O)cn3C2CC2)CC1`, the fold change in assay [1] (setting [13]) was 0.982 (inactive) and 0.836 (inactive) and 0.884 (inactive); in assay [1] (setting [14]), 1.31 and 5.17 and 1.41. The cell count was 8550 and 10100 and 9090 in assay [1] (setting [15]); 8710 and 12100 and 10300 in [1] (setting [16]). Further, the z-score was -0.903 (inactive) and 0.356 (inactive) in assay [2] (setting [17]); -0.808 and -0.546 in assay [2] (setting [18]); -0.045 (inactive) and 0.1 (inactive) in assay [5]. The remaining NAD in assay [4] is 10 nM (inactive). The luciferase signal in assay [3] was 144 AU (inactive). Also, the inhibition in assay [6] (at 0.5 µM, stronger effect = higher value) is -14.6% (inactive); in [6] (measured here: combination with BGB IC20, at 0.005 µM), -15.1%; in [6] (measured here: combination with BGB IC40, at 0.005 µM) it was -16%; in [6] (setting [19]), -15.4%; in assay [6] (measured here: combination with cisplatin, at 0.5 µM, stronger effect = higher value) it was -35.9%; in assay [6] (measured here: combination with cisplatin, at 5 µM, stronger effect = higher value) it was -7.57%. In addition, the inhibition in assay [7] (BGB combo, at 5 µM) is -5.32%; in assay [7] (at 0.5 µM), -11.2% (inactive); in [7] (cisplatin combo, at 5 µM) it was 14%; in assay [7] (measured here: with BGB IC20 combination, at 0.5 µM) it was -32.1%; in [7] (measured here: with cisplatin IC20 combination, at 0.5 µM), 1.88%; in [7] (single agent, at 5 µM), -10.9%. The inhibition in assay [8] (BGB IC20 combo, at 0.005 µM) was -8.19%; in assay [8] (BGB IC40 combo, at 0.005 µM), -15.5%; in assay [8] (BGB IC40 combo, at 0.05 µM) it was -15.7%; in assay [8] (at 0.5 µM), -30.1% (inactive); in assay [8] (cisplatin combo, at 0.05 µM), -18.9%; in [8] (cisplatin combo, at 0.5 µM), -33.6%. Moreover, the inhibition in assay [8] (cisplatin combo, at 5 µM) is 5.13%; in assay [8] (measured here: 5 uM single agent, at 5 µM), -24%; in [9] (at 0.5 µM) it was -17.4% (inactive); in assay [9] (setting [19]), -29.3%; in assay [9] (measured here: combination with cisplatin, at 0.5 µM), -5.5%; in assay [9] (measured here: combination with cisplatin, at 5 µM), -5.5%. The inhibition in assay [10] (at 0.5 µM) was 4.78% (inactive); in assay [10] (measured here: with BGB IC20, at 0.5 µM), -19%; in [10] (measured here: with BGB IC20, at 5 µM), -4.03%; in assay [10] (measured here: with cisplatin IC20, at 0.5 µM), 19.5%; in assay [10] (measured here: with cisplatin IC20, at 5 µM) it was -34%; in assay [10] (single agent, at 5 µM), -31.7%. In addition, the inhibition in assay [11] (at 0.5 µM) was -28.3% (inactive); in [11] (measured here: combination with BGB at IC20, at 0.5 µM), -35.5%; in assay [11] (measured here: combination with cisplatin at IC20, at 0.5 µM) it was -26.8%; in assay [12] (at 0.5 µM) it was -4.62% (inactive); in assay [12] (measured here: combo with BGB at IC20, at 0.5 µM), -3.92%; in assay [12] (measured here: combo with cisplatin at IC20, at 0.5 µM), -4.26%.
